High-throughput results from PubChem.
ATG4B inh – ATG4B protease inhibitors, primary screen, biochemical, fluorescence, uHTS. ATG4B cleavage of LC3-PLA2, NBD-HPC fluorescence, 1 h. 0.51% of 340,000 active. Cysteine protease ATG4B (Homo sapiens), Q9Y4P1. inhibition, % at 8.33 µM; in the data active = inhibition above about 40%
H9c2 protect – cardioprotection against H2O2-induced cell death, primary screen, uHTS, H9c2 cells, ATPLite luminescence. 0.63% of 360,000 active. H9c2 cardiomyocytes, H2O2 injury protection, 2 h. protection from H2O2 cell death, % at 20 µM;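 active = compounds giving at least 50% protection of heart cells from peroxide-induced death in the single-dose screen, raw or plate-pattern-corrected value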;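 also: 0% = DMSO wells with peroxide and 100% = DMSO wells without peroxide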
PP1 counter – PP1-alpha phosphatase inhibitors, primary screen, counter-screen for PP5 inhibitor project, biochemical, fluorescence, OMFP substrate, single point; 0.9% of 320,000 active; inhibition, % at 6.7 µM; Serine/threonine-protein phosphatase PP1-alpha catalytic subunit (Homo sapiens), P62136; purified PP1alpha;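 active = inhibition above the mean inhibition of all tested compounds plus 3 SD, computed separately for each screening campaign, cut at about 15% in these data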
Target sequence (P62136 whole entry, looked up): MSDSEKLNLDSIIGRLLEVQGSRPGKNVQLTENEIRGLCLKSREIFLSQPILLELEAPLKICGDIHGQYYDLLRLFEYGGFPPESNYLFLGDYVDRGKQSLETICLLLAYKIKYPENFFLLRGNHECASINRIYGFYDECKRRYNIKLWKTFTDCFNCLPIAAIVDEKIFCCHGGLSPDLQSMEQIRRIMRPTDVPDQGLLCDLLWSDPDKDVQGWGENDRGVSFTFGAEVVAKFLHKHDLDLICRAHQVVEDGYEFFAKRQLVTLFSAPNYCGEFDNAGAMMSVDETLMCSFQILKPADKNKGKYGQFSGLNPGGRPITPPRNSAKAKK
PP5 primary – PP5 phosphatase inhibitors, primary screen, biochemical, fluorescence; Serine/threonine-protein phosphatase 5 (Homo sapiens), P53041; purified PP5c, OMFP substrate fluorescence; inhibition, % at 6.7 µM; 0.18% of 320,000 active;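 active = inhibition above the campaign's mean inhibition across all tested compounds plus 3 SD, cut at about 9.5% in these data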;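 also: 0% = DMSO only and 100% = 100 µM cantharidin control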
ATG4B confirm – ATG4B protease inhibitors, retest, confirmation, biochemical, fluorescence, single concentration | shares compounds with ATG4B inh | inhibition, % at 8.33 µM | ATG4B protease fluorescent substrate cleavage assay | 92% of 320 active; in the data active = inhibition above about 39%
PLA2 counter – PLA2 enzyme inhibition, counter-screen for ATG4B inhibitor project, biochemical, single concentration, uHTS hits; 66% of 1,600 active; inhibition, % at 8.33 µM; shares compounds with ATG4B inh; purified PLA2, NBD-C6-HPC fluorescence, 45 min; AID 588402, 2011; in the data active = inhibition above about 50%
Target sequence (P04054 whole entry, looked up): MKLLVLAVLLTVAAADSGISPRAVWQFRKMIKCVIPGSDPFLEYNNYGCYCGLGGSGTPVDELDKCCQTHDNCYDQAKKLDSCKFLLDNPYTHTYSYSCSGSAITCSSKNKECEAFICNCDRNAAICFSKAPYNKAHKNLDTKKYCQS
Numbers without * were called inactive; x = no result given. Most compounds without a hit are left out; they make up all but 1.9% or so of the library.

SMILES	ATG4B inh	H9c2 protect	PP1 counter	PP5 primary	PLA2 counter	others
O=C(NCCCO)Nc1ccc2nc(-c3ccco3)c(-c3ccco3)nc2c1	x	x	14.0	3.5	x
S=C(Nc1ccc(Cl)c(Cl)c1)NC1CCCCC1	48.0*	-11.4	5.7	6.4	40.0
Nc1c(N2CCN(c3ccccc3)CC2)c2ccccc2oc1=O	42.9*	-6.3	1.8	0.8	44.2	ATG4B confirm=78.5*
CCN(CC)S(=O)(=O)c1ccc(N2CCOCC2)c(NC(=O)COc2ccccc2C)c1	62.0*	2.7	-2.7	2.0	75.9*
CC(Sc1n[nH]c(-c2cccs2)n1)C(=O)Nc1ccc(C(N)=O)cc1 (centres undefined)	-0.3	3.7	-0.6	-0.8	x
Cc1oc(-c2ccccc2F)nc1CS(=O)(=O)CC(=O)NCc1ccccc1Cl	48.8*	6.4	-2.4	3.2	67.1*
CC(=O)c1ccccc1NC(=O)COc1ccc(N(C)S(=O)(=O)c2ccc(C)c(C)c2)cc1	84.9*	-8.5	6.6	3.2	28.1
CCOc1ccccc1N1CCN(C(=S)NCc2ccco2)CC1	3.9	3.1	1.5	3.0	x
CCc1nn(CCCC(=O)NCc2ccccc2Br)c(=O)c2cc3occc3n12	50.5*	-1.5	-1.3	-1.6	42.9	ATG4B confirm=65.6*
Fc1cccc(Cl)c1CSc1nnc(COc2cccc3cccnc23)o1	64.2*	-7.3	9.6	0.7	67.1*
COc1ccc(C(=O)CSc2nc3nn(-c4ccccc4)c(=O)c-3c3n2CCCCC3)c(OC)c1	x	1.0	x	x	x
COc1ccc(C(=O)C2CCCN(C(=O)c3cccc(Cl)c3F)C2)cc1OC (centres undefined)	-5.4	-8.0	-0.7	1.3	x
Cc1ccnc(NC(c2ccccc2)c2ccc3cccnc3c2O)c1 (centres undefined)	13.1	40.6	x	x	x
CN1CCN(c2ccc(C(CC(N)=O)NC(=O)Cc3cccc4ccccc34)cc2[N+](=O)[O-])CC1 (centres undefined)	-5.7	1.6	-3.1	1.1	x
Cc1nc(NC(=O)c2ccccc2)sc1C1(C)CC(c2ccccc2F)=NO1 (centres undefined)	44.5*	20.0	2.8	3.1	63.5*
CC(Oc1ccccc1)C(=O)Nc1cc(Cl)ccc1-n1cncn1 (centres undefined)	8.3	3.6	-2.3	0.4	x
COc1ccc([N+](=O)[O-])cc1NC(=O)CS(=O)(=O)c1ccc(C)cc1	-1.0	-4.1	-0.5	-1.5	x
Cc1cc(N/N=C/c2ccccc2Cl)nc(NCc2ccccc2)n1	85.4*	-16.2	17.0*	6.2	90.7*
CSCCC(NS(=O)(=O)c1ccccc1F)C(=O)N1CCCCCCC1 (centres undefined)	8.4	1.9	-0.6	0.2	x
CSCc1c(C(=O)N2CCCc3ccccc32)oc2ccccc12	61.4*	-5.3	-3.6	-0.9	77.7*
Cc1[nH]c(=S)sc1Cc1ccc(F)cc1	40.0*	-14.1	-2.4	-1.1	-11.8
Cc1ccc(-c2cc(=O)c3cc(C)ccc3[nH]2)cc1	71.8*	-24.4	-1.7	0.3	-12.8
C#CCOCCOCCOCCNc1nc(N2CCN(C(=O)CCCCCCCCCCNC(=O)[C@@H](CCC(=O)O)n3cc(CCCCCN)nn3)CC2)nc(N2CCN(C(=O)CCCCCCCCCCNC(=O)[C@H](CO)n3cc(CCCSC)nn3)CC2)n1	-34.3	-1.4	2.7	2.8	x
COc1ccccc1Nc1ccc2nonc2c1[N+](=O)[O-]	5.4	-3.4	-1.0	-2.0	x
CCN(CC)c1ccc(/C=N/NC(=S)NCc2ccccc2)c(O)c1	49.2*	32.3	-1.0	5.0	37.0
SMILES	ATG4B inh	H9c2 protect	PP1 counter	PP5 primary	PLA2 counter	others
C=CCn1c(COc2ccccc2)nnc1SCC(=O)N/N=C/c1ccc(C)cc1	-15.3	-17.8	3.5	3.5	x
COc1ccccc1Nc1cc2cc(Br)ccc2c(=O)[nH]1	65.9*	0.2	5.3	5.6	5.1
CCOC(=O)c1c(C)c(C(=O)NCc2ccc3c(c2)OCO3)c(C)n1CC	-1.5	2.7	1.5	2.4	x
S=C(NCCCCc1ccccc1)NCc1ccccc1	63.1*	-7.1	x	x	69.6*
Cc1ccccc1C(=O)Nc1sc(C)c(C)c1C(=O)c1ccccc1	40.7*	-7.2	-1.7	-1.0	61.3*
Cc1cc(C)n2nc(C(=O)OCC(=O)NCc3ccc(Cl)cc3)nc2n1	0.6	8.7	0.3	2.5	x
Cc1ccc2c(c1)N(CC(=O)NCC(C)c1ccccc1)C(=O)c1cccnc1O2 (centres undefined)	-4.5	16.4	-2.4	4.6	x
CC(C)(C)C(=O)CSc1ncnc2sc3c(c12)CCC3	x	-16.7	-1.0	-1.3	20.5
CC1CCc2c(sc(Nc3nc4c(F)cccc4s3)c2C(N)=O)C1 (centres undefined)	40.9*	-9.1	-2.7	3.7	-11.3
CCC(C)Sc1cccc(-c2nc3ccc(C)cn3c2NCc2ccccc2)c1 (centres undefined)	32.8	-10.4	8.6	6.0	x
N#CCc1ccc(Oc2ncccn2)cc1	0.2	3.3	-1.1	0.4	x
Cc1cccc(N2C(=O)CN(Cc3sccc3C)C2=S)c1	87.9*	1.8	3.6	4.4	92.2*
O=C(NCCSCc1ccco1)Nc1cc(Cl)cc(Cl)c1	46.2*	-28.4	3.6	-0.7	62.0*
CCCCn1c(/C=C/c2ccco2)nc2ccccc21	9.4	-0.7	3.8	1.1	x
Cc1cccc(C)c1NC(=O)CN1C(=O)S/C(=C\c2cccn2-c2cccc(C(=O)O)c2)C1=O	46.9*	5.1	5.7	0.8	48.6
CC(=O)Nc1ccc(S(=O)(=O)N2CCN(c3cc(C)nc4ccccc34)CC2)cc1	-10.7	-10.5	-2.6	0.8	x
O=C1NC(=S)S/C1=C\c1ccc(SCc2ccccc2)o1	40.2*	-23.1	7.8	1.5	55.6*
S=C(NCc1ccccc1)NC1CCCCC1	3.8	-2.0	-4.5	0.6	x
O=C(O)c1ccc(S(=O)(=O)c2ccc3c(c2)C(=O)N(c2ccc(Br)cc2)C3=O)cc1	4.5	2.0	0.7	-0.3	x
CCOC(=O)c1c(/N=C/C2=C(O)CC(C)(C)CC2=O)sc(C)c1C	62.4*	17.6	-3.4	1.5	16.0	ATG4B confirm=68.9*
O=[N+]([O-])c1cccnc1N1CCC(c2cc(-c3ccc(Cl)cc3Cl)n[nH]2)CC1	23.7	-18.9	7.9	5.2	x
Cc1ccc(NC(=O)C2CCCC2)c(Br)c1	6.9	-1.4	-8.3	1.8	x
O=C1C(=O)c2ccc(-c3ccccc3)cc2-c2ccccc21	-24.6	-23.7	-0.2	2.8	x
CC1CC1c1ccc(/C=C(\C#N)C(=O)Nc2ccccc2Cl)o1 (centres undefined)	41.3*	-8.2	-1.1	1.2	50.6*
O=C1/C(=C/c2ccco2)CCc2ccccc21	21.1	-7.2	-0.4	1.1	x
O=C1NC(=S)S/C1=C\c1cc2ccccc2nc1N1CCCCC1	64.7*	-15.6	1.4	-1.5	78.6*
Cc1ccc(NC(=S)NCc2ccccc2)cc1S(=O)(=O)N1CCCCC1	56.5*	-14.1	-2.5	-0.3	75.4*
Cc1ccc(S(=O)(=O)N(Cc2ccccc2)Cc2ccco2)cc1	44.3*	-28.2	4.6	4.0	55.9*
Cc1ccc(-n2c(SCc3ccc([N+](=O)[O-])cc3)nc3ccccc3c2=O)cc1	40.8*	1.7	-4.3	-1.2	19.7
